Laboratory results taken from the supplement of paper PMC10849652.
About 8,800 targets were measured; listed, in parts, are those with a hit and a random draw of the rest. About 0.5% of all pairs of compound and target were hits.

What was measured:
Test in all cases: log2 fold change, soluble protein after heating vs DMSO (PISA); higher = thermal stabilisation; K562 lysate, 10 uM; active = over 0.2 and 3.5 SD of the protein, either way, in both replicates (recomputed)
erlotinib = compound: C#Cc1cccc(Nc2ncnc3cc(OCCOC)c(OCCOC)cc23)c1 [erlotinib]
Summary of the method: (§1)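 Log-two fold change in thermal stability relative to solvent controls is reported from duplicates. For each sample, crude K562 extract from dounce-homogenised pellets in PBS pH 7.4 with 1 mM MgCl2, at 1 mg/mL protein, was treated with 10 μM compound for 30 min. Aliquots heated for 3 min across 48°C-58°C were pooled, brought to 0.5% NP-40 at 4°C and cleared at 21,000xg for 90 min. The supernatant was quantified by TMTpro 16plex LC-MS/MS with channel sums equalised.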

[1] = compound: C/C(=N\NC(=O)C1=CC(=CC=C1)S(=O)(=O)N2CCOCC2)/C3=C(C=CC(=C3)Cl)O
Summary of the method: as §1

[2] = compound: C1=CC(=CC=C1C2=NC3=C(N2)C=C(C=C3)C(=O)N)OC4=CC=C(C=C4)Cl
Summary of the method: as §1

[3] = compound: C1=CC2=C(C=CC(=C2)/C=C\3/C(=O)NC(=NCC4=CC=CS4)S3)N=C1
Summary of the method: as §1

[4] = compound: C1=CC2=NC=CN=C2C=C1/C=C/3\C(=O)NC(=O)S3
Summary of the method: as §1

[5] = compound: C1=CC=C(C=C1)C2=NC(=C(N2)C3=CC=NC=C3)C4=CC(=C(C=C4)Cl)O
Summary of the method: as §1

[6] = compound: C1=CC=C2C(=C1)C3=NNC4=CC=CC(=C43)C2=O
Summary of the method: as §1

[7] = compound: C1CCN(C1)C(=O)NC2=CC=CC(=C2)NC3=NC=C(C(=N3)NCCC4=CN=CN4)Br
Summary of the method: as §1

[8] = compound: C1CN(CCC1(CC2=CC=C(C=C2)Cl)N)C3=NC=NC4=C3C=CN4
Summary of the method: as §1

IRAK-1-4 Inhibitor I = compound: C1COCCN1CCN2C3=CC=CC=C3N=C2NC(=O)C4=CC(=CC=C4)[N+](=O)[O-] [IRAK-1-4 Inhibitor I]
Summary of the method: as §1

Measured: log2 fold change

SNRNP40 (UniProt Q96DI7)
Sequence of UniProt Q96DI7 (Q96DI7 whole entry, looked up): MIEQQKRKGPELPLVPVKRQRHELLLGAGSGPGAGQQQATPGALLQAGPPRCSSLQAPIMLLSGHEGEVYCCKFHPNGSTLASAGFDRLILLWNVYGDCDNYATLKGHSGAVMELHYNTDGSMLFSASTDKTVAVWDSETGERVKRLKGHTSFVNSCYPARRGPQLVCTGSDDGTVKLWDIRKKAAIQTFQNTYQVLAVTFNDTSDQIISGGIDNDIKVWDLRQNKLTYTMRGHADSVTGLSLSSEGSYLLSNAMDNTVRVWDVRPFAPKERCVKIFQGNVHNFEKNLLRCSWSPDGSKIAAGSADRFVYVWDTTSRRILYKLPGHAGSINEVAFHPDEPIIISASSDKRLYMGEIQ
inactive: erlotinib 0.025 | [1] 0.046 | [2] -0.03 | [3] -0.031 | [4] -0.031 | [5] 0.009 | [6] 0.011 | [7] 0.02 | [8] -0.004 | IRAK-1-4 Inhibitor I 0.01

STK3 isoform 2 (UniProt Q13188)
Sequence of UniProt Q13188 (Q13188 whole entry, looked up): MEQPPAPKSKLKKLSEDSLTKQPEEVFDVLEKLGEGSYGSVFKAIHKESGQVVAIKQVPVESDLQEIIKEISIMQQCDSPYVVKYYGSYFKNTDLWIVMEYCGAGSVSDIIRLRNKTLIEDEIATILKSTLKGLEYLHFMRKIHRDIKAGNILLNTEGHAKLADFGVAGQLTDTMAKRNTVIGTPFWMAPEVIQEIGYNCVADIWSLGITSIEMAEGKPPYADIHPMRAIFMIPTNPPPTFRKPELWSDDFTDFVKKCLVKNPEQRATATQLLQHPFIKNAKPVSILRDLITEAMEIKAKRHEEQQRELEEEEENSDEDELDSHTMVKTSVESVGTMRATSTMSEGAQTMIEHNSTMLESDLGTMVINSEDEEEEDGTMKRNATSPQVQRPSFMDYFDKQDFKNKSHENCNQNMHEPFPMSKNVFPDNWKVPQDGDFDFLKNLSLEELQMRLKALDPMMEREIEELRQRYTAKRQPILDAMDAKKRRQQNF
inactive: erlotinib -0.009 | [1] -0.1 | [2] 0.012 | [3] -0.07 | [4] -0.001 | [5] 0.016 | [6] 0.181 | [7] 0.157 | [8] 0.031 | IRAK-1-4 Inhibitor I -0.005

SLC25A25 isoform 3 (UniProt Q6KCM7)
inactive: erlotinib -0.029 | [1] 0.054 | [2] -0.038 | [3] 0.039 | [4] -0.003 | [5] -0.027 | [6] 0.01 | [7] 0.011 | [8] -0.026 | IRAK-1-4 Inhibitor I -0.041

SHC1 isoform 6 (UniProt P29353)
Sequence of UniProt P29353 (P29353 whole entry, looked up): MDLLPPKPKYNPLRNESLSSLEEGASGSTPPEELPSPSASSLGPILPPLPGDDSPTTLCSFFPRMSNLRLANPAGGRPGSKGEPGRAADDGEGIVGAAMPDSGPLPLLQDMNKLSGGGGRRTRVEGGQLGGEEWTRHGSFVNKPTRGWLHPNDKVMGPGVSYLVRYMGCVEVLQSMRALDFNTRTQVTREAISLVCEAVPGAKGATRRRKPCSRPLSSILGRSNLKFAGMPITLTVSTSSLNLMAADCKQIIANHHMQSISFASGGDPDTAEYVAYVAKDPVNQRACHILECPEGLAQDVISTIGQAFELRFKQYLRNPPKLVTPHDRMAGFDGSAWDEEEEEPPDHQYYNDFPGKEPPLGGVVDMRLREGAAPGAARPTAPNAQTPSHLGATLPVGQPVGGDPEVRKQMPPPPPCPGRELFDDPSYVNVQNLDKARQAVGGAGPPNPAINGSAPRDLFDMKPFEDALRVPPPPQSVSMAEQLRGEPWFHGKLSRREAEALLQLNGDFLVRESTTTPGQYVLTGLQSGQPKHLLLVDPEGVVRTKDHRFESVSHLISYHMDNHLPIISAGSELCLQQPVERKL
inactive: erlotinib 0.029 | [1] -0.024 | [2] 0.05 | [3] 0.035 | [4] 0.04 | [5] 0.011 | [6] -0.043 | [7] -0.005 | [8] 0.001 | IRAK-1-4 Inhibitor I 0.012

SMC6 (UniProt Q96SB8)
Sequence of UniProt Q96SB8 (Q96SB8 whole entry, looked up): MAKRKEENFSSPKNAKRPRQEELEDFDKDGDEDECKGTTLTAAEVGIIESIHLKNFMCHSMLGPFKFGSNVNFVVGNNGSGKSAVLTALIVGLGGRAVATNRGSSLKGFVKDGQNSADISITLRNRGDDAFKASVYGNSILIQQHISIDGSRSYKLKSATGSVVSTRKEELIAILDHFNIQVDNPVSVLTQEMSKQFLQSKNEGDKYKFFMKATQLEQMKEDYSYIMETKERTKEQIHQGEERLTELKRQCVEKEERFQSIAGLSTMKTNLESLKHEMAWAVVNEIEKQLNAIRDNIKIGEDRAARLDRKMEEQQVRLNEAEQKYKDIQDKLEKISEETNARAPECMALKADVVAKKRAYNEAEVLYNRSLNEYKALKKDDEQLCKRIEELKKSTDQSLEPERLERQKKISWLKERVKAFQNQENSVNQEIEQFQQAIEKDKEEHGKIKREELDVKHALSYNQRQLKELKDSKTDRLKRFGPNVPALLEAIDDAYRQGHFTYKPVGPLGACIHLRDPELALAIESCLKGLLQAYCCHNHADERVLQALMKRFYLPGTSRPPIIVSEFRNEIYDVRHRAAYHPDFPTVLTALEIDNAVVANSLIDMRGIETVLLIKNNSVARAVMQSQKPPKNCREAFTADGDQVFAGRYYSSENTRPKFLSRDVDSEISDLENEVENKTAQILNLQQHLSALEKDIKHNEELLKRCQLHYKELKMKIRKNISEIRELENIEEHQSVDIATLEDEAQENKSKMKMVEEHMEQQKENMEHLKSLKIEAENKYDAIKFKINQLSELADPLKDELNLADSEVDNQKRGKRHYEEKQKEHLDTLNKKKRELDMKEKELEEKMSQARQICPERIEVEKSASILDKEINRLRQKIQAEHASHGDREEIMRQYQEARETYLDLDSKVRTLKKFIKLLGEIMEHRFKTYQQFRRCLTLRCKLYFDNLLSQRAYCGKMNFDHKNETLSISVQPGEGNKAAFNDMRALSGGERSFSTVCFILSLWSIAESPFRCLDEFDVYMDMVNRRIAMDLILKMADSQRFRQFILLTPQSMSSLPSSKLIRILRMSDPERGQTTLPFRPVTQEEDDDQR
inactive: erlotinib 0.02 | [1] 0.038 | [2] -0.03 | [3] -0.002 | [4] -0.009 | [5] 0.019 | [6] -0.055 | [7] -0.031 | [8] 0.03 | IRAK-1-4 Inhibitor I 0.01

SLC38A10 (UniProt Q9HBR0)
Sequence of UniProt Q9HBR0 (Q9HBR0 whole entry, looked up): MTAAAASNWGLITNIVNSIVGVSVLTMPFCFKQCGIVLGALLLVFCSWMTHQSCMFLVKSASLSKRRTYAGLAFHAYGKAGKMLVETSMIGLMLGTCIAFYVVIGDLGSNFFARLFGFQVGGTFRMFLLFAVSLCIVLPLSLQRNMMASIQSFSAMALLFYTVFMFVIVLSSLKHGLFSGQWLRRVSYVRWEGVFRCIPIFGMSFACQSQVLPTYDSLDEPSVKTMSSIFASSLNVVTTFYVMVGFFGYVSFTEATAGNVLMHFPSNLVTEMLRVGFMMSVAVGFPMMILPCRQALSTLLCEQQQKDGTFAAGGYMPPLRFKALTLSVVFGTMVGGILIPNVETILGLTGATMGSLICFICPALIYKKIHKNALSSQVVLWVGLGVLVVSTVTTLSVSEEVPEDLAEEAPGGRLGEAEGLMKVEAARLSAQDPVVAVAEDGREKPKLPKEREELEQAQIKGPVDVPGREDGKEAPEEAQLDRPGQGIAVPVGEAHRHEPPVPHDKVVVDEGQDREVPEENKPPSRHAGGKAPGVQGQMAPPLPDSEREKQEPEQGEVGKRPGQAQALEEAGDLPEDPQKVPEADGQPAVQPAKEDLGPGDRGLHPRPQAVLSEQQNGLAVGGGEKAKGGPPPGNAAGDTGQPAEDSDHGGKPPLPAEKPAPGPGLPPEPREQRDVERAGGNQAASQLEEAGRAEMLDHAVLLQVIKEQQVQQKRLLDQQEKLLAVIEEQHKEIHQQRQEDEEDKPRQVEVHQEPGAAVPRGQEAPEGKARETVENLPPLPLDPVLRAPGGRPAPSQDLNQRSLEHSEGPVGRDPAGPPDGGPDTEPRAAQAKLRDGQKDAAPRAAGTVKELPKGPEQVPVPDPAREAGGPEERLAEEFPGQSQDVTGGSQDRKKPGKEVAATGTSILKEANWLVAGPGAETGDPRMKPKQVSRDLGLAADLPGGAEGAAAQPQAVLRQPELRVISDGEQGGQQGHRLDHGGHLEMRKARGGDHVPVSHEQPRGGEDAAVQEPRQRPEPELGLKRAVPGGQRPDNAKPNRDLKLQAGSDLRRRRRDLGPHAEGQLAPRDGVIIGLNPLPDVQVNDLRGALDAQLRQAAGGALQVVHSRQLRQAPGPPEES
inactive: erlotinib 0.007 | [1] -0.128 | [2] -0.006 | [3] -0.065 | [4] -0.009 | [5] 0.02 | [6] -0.127 | [7] 0 | [8] 0.016 | IRAK-1-4 Inhibitor I 0.047

TARBP1 (UniProt Q13395)
inactive: erlotinib 0.134 | [1] 0.047 | [2] -0.02 | [3] 0.051 | [4] -0.059 | [5] 0.044 | [6] -0.048 | [7] 0.007 | [8] 0.034 | IRAK-1-4 Inhibitor I 0.084

SLC27A4 (UniProt Q6P1M0)
inactive: erlotinib 0.022 | [1] 0.01 | [2] -0.023 | [3] 0.052 | [4] 0.063 | [5] -0.009 | [6] 0.041 | [7] 0.015 | [8] 0.084 | IRAK-1-4 Inhibitor I -0.003

SRPK1 (UniProt Q96SB4)
inactive: erlotinib 0.015 | [1] -0.04 | [2] 0.121 | [3] 0.016 | [4] 0.003 | [5] 0.05 | [6] 0.017 | [7] -0.01 | [8] 0.007 | IRAK-1-4 Inhibitor I 0.019

SYNE2 isoform 2 (UniProt Q8WXH0)
inactive: erlotinib -0.09 | [1] -0.069 | [2] -0.023 | [3] -0.156 | [4] -0.04 | [5] -0.015 | [6] -0.146 | [7] -0.064 | [8] 0.037 | IRAK-1-4 Inhibitor I 0.127

SHCBP1 (UniProt Q8NEM2)
Sequence of UniProt Q8NEM2 (Q8NEM2 whole entry, looked up): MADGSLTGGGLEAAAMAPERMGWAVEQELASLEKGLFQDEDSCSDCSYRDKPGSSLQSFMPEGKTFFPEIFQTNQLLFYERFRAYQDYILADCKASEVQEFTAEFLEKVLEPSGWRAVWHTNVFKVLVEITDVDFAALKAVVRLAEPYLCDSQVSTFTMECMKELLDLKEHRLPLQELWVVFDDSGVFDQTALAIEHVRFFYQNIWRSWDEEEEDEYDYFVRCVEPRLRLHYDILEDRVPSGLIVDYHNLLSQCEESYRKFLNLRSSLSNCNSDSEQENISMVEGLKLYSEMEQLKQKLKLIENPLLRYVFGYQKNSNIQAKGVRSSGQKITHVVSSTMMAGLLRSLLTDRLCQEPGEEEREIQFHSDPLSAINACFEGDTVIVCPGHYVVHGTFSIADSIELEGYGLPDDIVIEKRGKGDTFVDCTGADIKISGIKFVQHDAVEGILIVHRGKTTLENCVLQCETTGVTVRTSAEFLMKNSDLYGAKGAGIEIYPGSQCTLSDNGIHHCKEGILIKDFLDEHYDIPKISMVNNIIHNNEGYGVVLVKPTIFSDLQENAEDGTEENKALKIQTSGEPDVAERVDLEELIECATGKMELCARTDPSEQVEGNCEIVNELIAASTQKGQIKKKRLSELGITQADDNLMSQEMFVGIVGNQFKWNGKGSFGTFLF
inactive: erlotinib 0.034 | [1] 0.01 | [2] -0.035 | [3] -0.023 | [4] 0.007 | [5] 0.032 | [6] 0.005 | [7] 0.014 | [8] -0.014 | IRAK-1-4 Inhibitor I 0.018

TADA3 (UniProt O75528)
Sequence of UniProt O75528 (O75528 whole entry, looked up): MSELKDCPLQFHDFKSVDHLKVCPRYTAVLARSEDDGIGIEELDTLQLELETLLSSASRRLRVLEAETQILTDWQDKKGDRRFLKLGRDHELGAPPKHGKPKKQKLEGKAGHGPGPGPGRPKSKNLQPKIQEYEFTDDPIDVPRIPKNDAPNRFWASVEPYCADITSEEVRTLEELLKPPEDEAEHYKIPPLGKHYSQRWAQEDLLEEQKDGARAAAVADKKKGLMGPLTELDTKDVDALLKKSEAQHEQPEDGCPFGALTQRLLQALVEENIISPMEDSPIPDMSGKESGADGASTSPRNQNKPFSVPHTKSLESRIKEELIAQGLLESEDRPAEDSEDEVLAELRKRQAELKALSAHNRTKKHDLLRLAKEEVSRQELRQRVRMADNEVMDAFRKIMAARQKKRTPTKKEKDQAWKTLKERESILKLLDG
inactive: erlotinib 0.02 | [1] -0.046 | [2] 0.032 | [3] -0.073 | [4] -0.04 | [5] 0.048 | [6] 0.009 | [7] -0.058 | [8] 0.053 | IRAK-1-4 Inhibitor I 0.018

TANK (UniProt Q92844)
inactive: erlotinib 0 | [1] -0.089 | [2] -0.015 | [3] -0.069 | [4] 0.003 | [5] 0.025 | [6] 0.089 | [7] 0.082 | [8] 0 | IRAK-1-4 Inhibitor I 0.028

STUB1 (UniProt Q9UNE7)
Sequence of UniProt Q9UNE7 (Q9UNE7 whole entry, looked up): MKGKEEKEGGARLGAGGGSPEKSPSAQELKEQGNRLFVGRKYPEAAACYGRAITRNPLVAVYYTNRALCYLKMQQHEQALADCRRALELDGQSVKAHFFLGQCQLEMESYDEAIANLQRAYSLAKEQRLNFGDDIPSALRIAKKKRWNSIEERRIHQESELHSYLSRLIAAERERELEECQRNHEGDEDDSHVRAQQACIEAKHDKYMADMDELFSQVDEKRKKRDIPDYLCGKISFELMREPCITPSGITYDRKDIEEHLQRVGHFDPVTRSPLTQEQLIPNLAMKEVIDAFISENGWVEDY
inactive: erlotinib 0.05 | [1] 0.024 | [2] -0.034 | [3] -0.022 | [4] 0.009 | [5] 0.003 | [6] -0.033 | [7] 0.013 | [8] 0.006 | IRAK-1-4 Inhibitor I -0.018

TARBP2 (UniProt Q15633)
inactive: erlotinib 0.03 | [1] -0.095 | [2] -0.066 | [3] -0.026 | [4] 0.007 | [5] 0.027 | [6] -0.029 | [7] 0.012 | [8] -0.002 | IRAK-1-4 Inhibitor I 0.011
